In all, about 71,000 compounds went through this assay and about 1,800 (2.5%) were called active. Where a call stands in place of a potency, no number is given. Roughly 26% stayed inconclusive and do not appear here. For the sample, actives were picked, then their nearest neighbours and some compounds at random. Unmarked numbers belong to inactive results. The call rests on the fitted dose curve; in most records, active means well fitted activation curve with a large enough effect in the signal ratio, with a control signal flat (not every such curve was filed as active); inconclusive means small, poorly fitted or top-dose-only effect, or effect the other way, or a change in a side signal; inactive means flat fitted curve, though single readings scatter; the % refers to the signal ratio.
Potency means the concentration at half of the fitted maximal effect.

A short description of this assay: Cell signaling CRE-BLA (Fsk stim). The settings on record: CHO CRE-bla reporter (cAMP response element driving beta-lactamase), forskolin EC10, beta-lactamase ratio; series mostly up to 38.2 µM. The text has this:
NIH Molecular Libraries Screening Centers Network [MLSCN]
NIH Chemical Genomics Center [NCGC]
Assay Provider: Marshall W. Nirenberg, U.S. National heart lung & blood institute
Memories persist for different lengths of time, from seconds or minutes to a lifetime. There are two kinds of memory: short-term memory (STM) and long-term memory (LTM). STM lasts for minutes to hours, which maybe mediated by modifications of molecules involved in synaptic functions. LTM lasts for days or longer, and may be due to the formation of new synapses or restructuring of existing synapses. LTM, but not STM, requires gene transcription and synthesis of proteins. CREB (cyclic-AMP Responsive Element Binding Protein) is one of the candidates plays an important role for enhancement of some types of LTM. CREB, a family of transcription factors, regulates the transcription of genes containing cAMP Responsive Elements (CRE). CRE is a nucleotide sequence often found in the promoter regions of genes that are binding sites for CREB.
Using a beta-lactamase reporter-gene under control of cAMP responsive element, a cell-based assay [CellSensor(TM) CRE-bla CHO developed by Invitrogen Corp.] was used to measure forskolin-induced signaling. Library compounds were measured for their ability to modulate positively or negatively the action of EC10 NKH 477, a water soluble forskolin, on reporter gene activity. Compounds were screened in a titration series in 1536-well format. Positive and negative modulators were identified based on the AC50 values derived from the screening data.
NCGC Assay Protocol Summary
2000 cells/5uL in Opti-MEM medium containing 0.5% dialyzed FBS, 0.1 mM NEAA, 1 mM sodium pyruvate and 10 mM HEPES was dispensed into 1536-well plates and cells were cultured at 37 degrees Celsius overnight. […] And then the plates were incubated at 37 degrees Celsius for 3 hours. 1 uL of CCF4-dye mixture was added to each well. After incubated at room temperature for 2 hours the plates were measured on an EnVision plate reader at Excitation 405nm, Emission1=460nm and Emission 2=530nm. The %Activity was determined from the ratio of 460nm/530nm.
Keywords: NIH Roadmap, MLSCN, MLSMR, qHTS, NCGC, CRE, beta-lactamase reporter-gene assay.
`Fc1ccc(-c2ccc(-c3nn4c(-c5ccco5)nnc4s3)o2)cc1`: the Potency result is “inactive”. In the case of `C[C@]1(C(=O)NCCc2c[nH]c3ccccc23)C=C[C@@H](Cc2ccccc2)N1C(=O)c1ccccc1`, the Potency entry is “inactive”.

In the case of `CCNc1nc(NCC)nc(N(C)n2cnnc2)n1`, the Potency result was “inactive”. On to `Cc1nc2cnc(N3CCN(C)CC3)nc2n(CCC#N)c1=O`, for which the Potency result is “inactive”. With `CCn1cc(C(=O)N2CCN(C3CCCCC3)CC2)c2cc(OC)c(OC)cc2c1=O`, the Potency is 10 µM (active).

Take `CC(=O)Nc1ccc(-c2nn3c(C)nnc3s2)cc1C`: the Potency entry was “inactive”. `CCOc1ccc(Cn2c(SCCCCC#N)nc3c2c(=O)n(C)c(=O)n3C)cc1OCC`: the Potency is 10 µM (active). With `COc1ccc(OCc2ccc(-c3nc4ccccc4c(=O)n3N)o2)cc1`, the Potency result is “inactive”. As for `Cn1c(NC(=O)c2ccc3c(c2)OCO3)cc(=O)n(C)c1=O`, the Potency entry was “inactive”.

`COC(=O)[C@@]1(Cc2ccccc2)[C@H]2c3cc(C(=O)N(C)C)n(CCSCCO)c3C[C@H]2CN1C(=O)c1ccccc1`: the Potency result was “inactive”. For the compound `Cc1nn(-c2ccccc2)c2sc(C(=O)N(Cc3ccco3)C(C)C(=O)NC(C)(C)C)cc12` (stereo unspecified), the Potency is 1.58 µM (active). Turning to `COC(=O)[C@@]1(C)C=C[C@@H](Cc2ccccc2)N1C(C)=O`, the Potency result was “inactive”. As for `CC(=O)Nc1ccc(S(=O)(=O)Nc2ccc(N3CCOCC3)c(F)c2)cc1`, the Potency entry is “inactive”. Regarding `C=CCn1c(SCC(=O)Nc2nc3ccccc3s2)nnc1-c1ccccc1O`, the Potency entry is “inactive”. Same read-out and setting: the result for `C/C(=C\C(=O)c1ccc(Br)cc1)N1CCCCC1` reads “inactive”; that for `O=C(Nc1cccnc1)c1ccc2c(c1)OCO2`, “inactive”. In the case of `O=C(Nc1cccc(Cl)c1)OCc1ccccn1`, the Potency result is “inactive”. Same read-out and setting: the result for `CCOc1ccccc1/C=c1\sc2nc(-c3ccco3)nn2c1=O` reads “inactive”; that for `COC(=O)C1(C)C=CC2(CCCCC2)N1C(C)=O` (stereo unspecified), “inactive”; that for `C[C@@H](Nc1nc(-c2ccccc2)nc2c1oc1ccccc12)C(=O)O`, “inactive”. Take `C=CCNC(=O)C1CC=CCC1C(=O)O` (stereo unspecified): the Potency entry is “inactive”. Same read-out and setting: the result for `CCOC(=O)c1c(NC(=O)c2cccs2)sc(C)c1C` reads 2.51 µM (active). For `CC(Cc1ccccc1)C(=O)N(C)Cc1ccccc1` (stereo unspecified), the Potency result was “inactive”. Turning to `Cc1c2c(nc3ccccc13)-c1cccc(=O)n1C2`, the Potency is 1.58 µM (active). On the same count and under the same terms, the result for `O=C(CCN1C(=O)c2ccccc2C1=O)Nc1ccncc1` reads “inactive”.

Regarding `COC(=O)C1(Cc2ccccc2)C=C2C(=C(C)C(=O)C2C)CN1` (stereo unspecified), the Potency entry was “inactive”. Regarding `CCCC(NS(=O)(=O)c1ccc(OC)cc1)C(=O)O` (stereo unspecified), the Potency entry was “inactive”. For `O=c1c(CCc2ccccc2)nc2cnc(N3CCNCC3)nc2n1Cc1cccs1`, the Potency was 12.6 µM (active). Still for that read-out and setting: the same measure for `O=C(Cl)c1ccc([N+](=O)[O-])cc1`: “inactive”. On to `COc1ccc(-n2c(C)nc3c(cnn3-c3ccccc3)c2=O)cc1`, for which the Potency result was “inactive”. Regarding `CCN(CC)CCN1C(=O)C(=O)/C(=C(/O)c2ccccc2)C1c1ccccc1F` (stereo unspecified), the Potency result was “inactive”. Regarding `CC(C)(C)OC(=O)c1c(N)n(CCCN2CCCC2=O)c2nc3ccccc3nc12`, the Potency was 10 µM (active).

Turning to `CCOC(=O)CSc1nnc(-c2cccc(Br)c2)o1`, the Potency result is “inactive”. For the compound `COC(=O)[C@@]1(Cc2ccc(OC)cc2)[C@H]2c3cc(C(=O)N4CCCC4)n(Cc4ccc(C(F)(F)F)nc4)c3C[C@H]2CN1C(=O)c1ccccc1`, the Potency result is “inactive”. In the case of `C=CCn1c(C(C)NC(=O)CC)nc2ccccc21` (stereo unspecified), the Potency result was “inactive”. As for `Cc1c(C)c2c(c(C)c1O)CC[C@@](C)(CN1CCN(c3cc(N4CCCC4)nc(N4CCCC4)n3)CC1)O2`, the Potency entry was “inactive”. Consider `Cc1cccc(NC(=O)COc2ccc(Br)cc2C)n1`, for which the Potency entry was “inactive”.

On to `Cc1c(NC(=O)Nc2ccccc2Cl)sc(=S)n1C`, for which the Potency result was “inactive”. As to `CSc1nnc2c(n1)OC(c1cn(C)c3ccccc13)N(C(C)=O)c1ccccc1-2` (stereo unspecified), the activity change, negative = inhibition was 2.27% [at 7.6 µM]. With `CC(=O)Oc1cccc(N2C(=O)C3CC=C(Cl)CC3C2=O)c1` (stereo unspecified), the Potency result was “inactive”. Regarding `Cc1ccc2c(NC(=O)C3CC3)cccc2n1`, the Potency entry was “inactive”. Consider `CCNc1nc(SCCOc2ccccc2)nc(N(C)C)n1`, for which the Potency was 3.98 µM (active). For `NC(=O)C1CC=CCC1C(=O)OCC(Cl)=C(Cl)Cl` (stereo unspecified), the Potency result is “inactive”. As to `Oc1ccc2nc(Cc3ccccc3)[nH]c2c1`, the Potency entry is “inactive”. The same measure, in the same setting: the same measure for `CC1OC2C(OC1C)N(S(C)(=O)=O)CCN2S(C)(=O)=O` (stereo unspecified): “inactive”.

Consider `CCc1nnc(NC(=O)c2cccs2)s1`, for which the Potency entry was “inactive”.

With `CC(=O)N1CC2(C)CN(C(C)=O)CC(C)(C1)C2=O`, the Potency entry was “inactive”. Consider `CCOc1cccc(NC(=O)CC#N)c1`, for which the Potency result was “inactive”.

`COC(=O)c1c(NC(=O)CSc2nncs2)sc2c1CCCCC2`: the Potency is 6.31 µM (active). In the case of `COCCOC(=O)C1=C(C)NC(=O)NC1c1ccc(Cl)cc1` (stereo unspecified), the Potency entry is “inactive”. For `Nc1nc(SCCOc2ccccc2)n[nH]1`, the Potency entry is “inactive”. Turning to `CCN(CC)S(=O)(=O)N1CCC(C(=O)NC(C)CCc2ccccc2)CC1` (stereo unspecified), the Potency entry was “inactive”.

On to `CCOC(=O)c1cc2ccccc2nc1C`, for which the Potency entry was “inactive”.

Regarding `CCOCC(=O)Nc1sc2c(c1C(=O)OCC)CCCC2`, the Potency was 10 µM (active).

As to `CNC(=O)C1(C)C=CC2(CCCCC2)N1C(C)=O` (stereo unspecified), the Potency entry was “inactive”.

As to `COc1ccccc1CNC(=O)CCn1c(=O)sc2ccccc21`, the Potency result was “inactive”.

The values are drawn from PubChem BioAssay AID662 (National Center for Advancing Translational Sciences (NCATS), 2007).
